# Measured values: PubChem BioAssay (NCATS)
# Results filed as inconclusive are left out. A call without a number means that no potency is given here. The source made the active and inactive calls. Unless noted, the call rests on the fitted dose curve; in most records, active means well fitted curve in the direction sought with a large enough effect; inconclusive means small, poorly fitted or top-dose-only effect, or another doubt; inactive means no such curve, though single readings can be large; an effect the other way counts as inactive or inconclusive.
# Experiments:
# [1] = HTS Assay for Allosteric Antagonists of the Human D2 Dopamine Receptor: Hit Validation in HTRF (AID 624455); further: potency means the concentration at half of the fitted maximal effect;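 further: stable D1 dopamine receptor cell line scored for blocking the D1 response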
# Outline: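 Hit validation in cells stably expressing the D1 dopamine receptor, run in HTRF format. Compounds were tested for their ability to inhibit the D1-mediated response.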
# [2] = Cytotoxicity counterscreen for NFkB agonists and antagonists (AID 624476); further: potency means the concentration at half of the fitted maximal effect
# [3] = qHTS Assay for Identification of Small Molecule Agonists for NFkB Signaling Pathway. (AID 624478)
# Outline: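 NFkB-bla ME-180 cells carry a beta-lactamase reporter. They received compound plus TNF alpha at 10 pM final (its EC50) for 5 h at 37 C. Reporter activity was read as 460/530 nm emission ratio after 2 h LiveBLAzer substrate loading.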
# [4] = qHTS Assay for Identification of Small Molecule Antagonists for NFkB Signaling Pathway. (AID 624479; calls by dose curve;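 further: pathway stimulated with TNF alpha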; further: potency means the concentration at half of the fitted maximal effect)
# [5] = Cell Proliferation Assay against the TMD8 Cell Line (AID 651645); conditions: TMD8 DLBCL cell line proliferation/viability; at 46.1 µM (top of the series) unless noted;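 further: cells exposed to compound for 48 h before reading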
# Outline: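 TMD8 ABC DLBCL cells, 500 per well in phenol red-free RPMI with 5% FBS, were treated with compound by pin transfer and incubated 48 hours at 37C, 5% CO2. Viability was read by CellTiter-Glo luminescence, normalised to DMSO (100%) and 9.2 uM bortezomib (0%).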
# [6] = Cell Proliferation Assay against the HBL1 Cell Line (AID 651646); conditions: HBL1 DLBCL cells; at 46.1 µM (top of the series) unless noted;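 further: cells exposed to compound for 48 h before reading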
# Outline: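 Luminescent ATP read-out (CellTiter-Glo) after 48 h compound exposure of HBL1 cells at 37 °C; percent activity was scaled between DMSO as 100% and 9.2 uM bortezomib (final) as 0%.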
# [7] = Cell Proliferation Assay against the TMD8 Cell Line (Caspase readout at 16 hrs) (AID 651712)
# Outline: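 Apoptotic response of TMD8 cells was judged from caspase 3/7 activation following a 16 hour compound incubation at 37 °C. Luminescent signal was converted to percent activity, with DMSO set as 0% and 9.2 uM final bortezomib as 100%.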
# [8] = Cell Proliferation Assay against the TMD8 Cell Line (Caspase readout at 8 hrs) (AID 651713)
# Outline: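 TMD8 cells in RPMI plus 5% FBS were treated with compound for 8 h at 37C. Caspase 3/7 activation was read by Caspase-Glo luminescence. Percent activity was scaled from DMSO (0%) to 9.2 uM bortezomib final (100%).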
structure (smiles),measurement,setting,value
Cc1cn[nH]c1,Potency,[1],inactive
C1COC(NC(C2CC2)C2CC2)=N1,Potency,[1],inactive
CCOC(=O)C1=C[C@]2(CC)CCCN3CCc4c(n1c1ccccc41)[C@@H]32,Potency,[1],inactive
OC(CCN1CCCCC1)(c1ccccc1)C1CC2C=CC1C2 (stereo unspecified),Potency,[1],inactive
CCn1cc(C(=O)O)c(=O)c2cc(F)c(N3CCNC(C)C3)c(F)c21 (stereo unspecified),Potency,[1],inactive
O=c1n(CCCN2CCN(c3cccc(Cl)c3)CC2)nc2ccccn12,Potency,[1],inactive
Cc1cccc(-c2[nH]c(C(C)(C)C)nc2-c2ccc3nccnc3c2)n1,Potency,[1],inactive
same,Potency,[2],inactive
same,outcome,[3],inactive
same,Potency,[4],inactive
same,viability (% of control),[5],34%
same,"viability, percent of control",[6],100%
same,Potency,[7],inactive
same,Potency,[8],inactive
N[C@@H]1CONC1=O,Potency,[1],inactive
NNCCc1ccccc1,Potency,[1],inactive
CC(C)(C)NCC(O)c1ccc(O)c(CO)c1 (stereo unspecified),Potency,[1],inactive
CC(C)C[C@H](NC(=O)[C@@H](O)[C@H](N)Cc1ccccc1)C(=O)O,Potency,[1],inactive
same,Potency,[2],inactive
same,outcome,[3],inactive
same,Potency,[4],inactive
same,viability (% of control),[5],89.3%
same,"viability, percent of control",[6],106%
same,Potency,[7],inactive
same,Potency,[8],inactive
Nc1nc2c(ncn2COCCO)c(=O)[nH]1,Potency,[1],inactive
CCN(CC)CCCC(C)Nc1ccnc2cc(Cl)ccc12 (stereo unspecified),Potency,[1],inactive
N=c1nc(N2CCCCC2)cc(N)n1O,Potency,[1],inactive
Nc1ccc(S(=O)(=O)Nc2ccnn2-c2ccccc2)cc1,Potency,[1],inactive
O=C(Nc1nc2ccccc2n1CCN1CCOCC1)c1cccc([N+](=O)[O-])c1,Potency,[1],inactive
same,Potency,[2],inactive
same,outcome,[3],inactive
same,Potency,[4],2.66 µM (active)
same,viability (% of control),[5],77.2%
same,"viability, percent of control",[6],89.4%
same,Potency,[7],inactive
Nc1nc2ccc(OC(F)(F)F)cc2s1,Potency,[1],inactive
same,Potency,[2],inactive
same,outcome,[3],inactive
same,Potency,[4],inactive
same,"viability, percent of control",[6],50.6%
same,Potency,[7],inactive
same,Potency,[8],inactive
NC[C@H](O)c1ccc(O)c(O)c1,Potency,[1],0.291 µM (active)
CCC(C)N(C)C(=O)c1cc2ccccc2c(-c2ccccc2Cl)n1 (stereo unspecified),Potency,[1],inactive
same,Potency,[2],inactive
same,outcome,[3],inactive
same,Potency,[4],inactive
same,viability (% of control),[5],65.6%
same,"viability, percent of control",[6],90%
same,Potency,[8],inactive
C[C@]12CCC(=O)C=C1CC[C@@H]1[C@@H]2[C@@H](O)C[C@@]2(C)[C@H]1CC[C@]2(O)C(=O)CO,Potency,[1],inactive
same,Potency,[2],inactive
same,outcome,[3],inactive
same,Potency,[4],inactive
same,viability (% of control),[5],65.6%
same,"viability, percent of control",[6],39.1%
same,Potency,[7],inactive
same,Potency,[8],inactive
Cc1oncc1C(=O)Nc1ccc(C(F)(F)F)cc1,Potency,[1],inactive
same,Potency,[2],inactive
same,outcome,[3],inactive
same,Potency,[4],inactive
same,"viability, percent of control",[6],84%
same,Potency,[7],inactive
same,Potency,[8],inactive
CN1CCN(CCCN2c3ccccc3Sc3ccc(C(F)(F)F)cc32)CC1,Potency,[1],inactive
Cc1cnc(NC(=O)C2=C(O)c3ccccc3S(=O)(=O)N2C)s1,Potency,[1],inactive
O=C1CCc2cc(OCCCCc3nnnn3C3CCCCC3)ccc2N1,Potency,[1],inactive
Clc1cccc(Cl)c1NC1=NCCN1,Potency,[1],inactive
OC(CN1CCC(Cc2ccc(F)cc2)CC1)c1ccc(Cl)cc1 (stereo unspecified),Potency,[1],inactive
same,Potency,[2],inactive
same,outcome,[3],inactive
same,Potency,[4],inactive
same,viability (% of control),[5],74%
same,"viability, percent of control",[6],66.4%
same,Potency,[7],inactive
same,Potency,[8],inactive
CCOC(=O)N1CCC(=C2c3ccc(Cl)cc3CCc3cccnc32)CC1,Potency,[1],inactive
CC(C[N+](C)(C)C)OC(N)=O (stereo unspecified),Potency,[1],inactive
O=c1[nH]cnc2[nH]ncc12,Potency,[1],inactive
NCCCC(N)(C(=O)O)C(F)F (stereo unspecified),Potency,[1],inactive
Cc1[nH]c(=O)c(C#N)cc1-c1ccc2nccn2c1,Potency,[1],inactive
same,Potency,[2],inactive
same,outcome,[3],inactive
same,Potency,[4],inactive
same,viability (% of control),[5],104%
same,"viability, percent of control",[6],78.9%
same,Potency,[7],inactive
same,Potency,[8],inactive
Cc1ccc(N(CC2=NCCN2)c2cccc(O)c2)cc1,Potency,[1],inactive
CCCCNc1cc(C(=O)O)cc(S(N)(=O)=O)c1Oc1ccccc1,Potency,[1],inactive
CC(C)NCC(O)COc1ccc(COCCOC(C)C)cc1 (stereo unspecified),Potency,[1],inactive
CC(C)(Sc1ccc(CCN(CCCCC2CCCCC2)C(=O)NC2CCCCC2)cc1)C(=O)O,Potency,[1],inactive
same,Potency,[2],23.5 µM (active)
same,outcome,[3],inactive
same,Potency,[4],21.1 µM (active)
same,"viability, percent of control",[6],13.8%
same,Potency,[7],inactive
same,Potency,[8],inactive
CN[C@@H](C)C(=O)N[C@H]1CCCC[C@H]2CC[C@@H](C(=O)N[C@@H](c3ccccc3)c3cn(CCCCc4ccc(CCCCn5cc([C@@H](NC(=O)[C@@H]6CC[C@@H]7CCCC[C@H](NC(=O)[C@H](C)NC)C(=O)N76)c6ccccc6)nn5)cc4)nn3)N2C1=O,Potency,[2],inactive
same,outcome,[3],inactive
same,Potency,[4],inactive
same,viability (% of control),[5],7.59%
same,"viability, percent of control",[6],15.5%
same,Potency,[7],inactive
same,Potency,[8],inactive
O=C(C=Cc1ccc(/C=C/C(=O)Nc2ccc(C3=NCCN3)cc2)cc1)Nc1ccc(C2=NCCN2)cc1,Potency,[2],inactive
same,outcome,[3],inactive
same,Potency,[4],inactive
same,viability (% of control),[5],92.1%
same,"viability, percent of control",[6],97.4%
same,Potency,[7],inactive
same,Potency,[8],inactive
OCCn1cc(-c2cnc3nnn(Cc4ccc5ncccc5c4)c3n2)cn1,Potency,[2],inactive
same,outcome,[3],inactive
same,Potency,[4],inactive
same,viability (% of control),[5],75.8%
same,"viability, percent of control",[6],79.7%
same,Potency,[7],inactive
same,Potency,[8],inactive
